Laboratory results taken from PubChem BioAssay AID504462 (Sanford-Burnham Center for Chemical Genomics, 2011).
The campaign covered roughly 340,000 compounds. About 1,700 (0.5%) were called active. The sample as a whole holds a higher share of actives than the screen did. Values without a mark were called inactive. No stated cut-off is given here; in the data, active means inhibition above about 40%; inactive means the rest.

The compounds below were run against Cysteine protease ATG4B (Homo sapiens) (UniProt Q9Y4P1) (assay: blockers of ATG4B cysteine protease activity – biochemical, fluorescence, uHTS, primary screen (AID 504462)). Conditions: ATG4B cleavage of LC3-PLA2, NBD-HPC fluorescence, 1 h; at 8.33 µM; stronger effect = higher value.
Chain of Cysteine protease ATG4B (Homo sapiens) (Q9Y4P1 whole entry, looked up): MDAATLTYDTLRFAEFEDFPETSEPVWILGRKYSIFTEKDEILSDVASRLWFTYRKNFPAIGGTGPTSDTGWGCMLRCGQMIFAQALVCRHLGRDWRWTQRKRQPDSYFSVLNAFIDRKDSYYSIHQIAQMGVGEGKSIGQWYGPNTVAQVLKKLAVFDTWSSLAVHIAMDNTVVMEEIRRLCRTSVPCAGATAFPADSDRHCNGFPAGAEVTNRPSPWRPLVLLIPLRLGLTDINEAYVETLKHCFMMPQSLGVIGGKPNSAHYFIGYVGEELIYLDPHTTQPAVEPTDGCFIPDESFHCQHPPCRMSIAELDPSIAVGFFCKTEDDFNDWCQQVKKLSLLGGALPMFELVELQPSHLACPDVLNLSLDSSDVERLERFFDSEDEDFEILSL

First: O=C(OCc1cc(Cl)ccc1OC(F)F)c1cccnc1
Second: O=C(CNC(=O)c1ccccc1)NCC(=O)OCc1ccc(Cl)cc1
The inhibition of the first is higher: -2.74% for the first, -3.69% for the second.

Going from `COc1ccc(CNC(=O)C2(CC3CC(c4ccccc4)=NO3)CCN(C(=O)c3cccc(O)c3)CC2)cc1` (stereo unspecified) to `COc1ccc(NC(=O)CSc2nnc(Cc3ccccc3)c(=O)n2N)cc1`, the inhibition rises from -7.3% to -4.35%.

Going from `CCOC(=O)c1c(-c2ccccc2)oc2cc(Br)c(O)cc12` to `CCOC(=O)c1c(-c2ccccc2)oc2ccc(OCC(=O)NN)cc12`, the inhibition rises from -6.47% to -2.49%.

Compared with `O=C(CCc1ccccc1)Nc1ccc(NC(=O)C2CC2)nc1`, `Cc1c(NC(=O)CCCOc2ccccc2)cccc1[N+](=O)[O-]` is higher in inhibition: -15.9% for the first, -6.83% for the second.

Going from `Cn1c(=O)c2c(SCC(=O)N3CCOCC3)nc(C3CC3)nc2n(C)c1=O` to `CC(C)(CNC(=O)c1cc(=O)[nH]c2ccccc12)N1CCOCC1`, the inhibition falls from -4.88% to -6.8%.

Compared with `Cc1ccc(NC(=S)NCCc2ccc(Cl)cc2)c(C)c1`, `Cc1cccc(NC(=S)NCCc2ccc(F)cc2)c1C` is higher in inhibition: 5.82% for the first, 20.9% for the second.

Going from `O=C(Nc1cccn(Cc2ccccc2Cl)c1=O)NC1CCCCC1` to `O=C(CNC(=O)[C@@H]1Cc2ccccc2CN1)NC1CCCCC1`, the inhibition rises from -3.28% to -3.14%.

Going from `Cc1ccc(CNC(=O)CSc2nnc3c(n2)[nH]c2ccc(F)cc23)cc1` to `Cc1onc(C(=O)NCc2ccc(F)cc2)c1[N+](=O)[O-]`, the inhibition rises from -1.66% to 1.98%.

First: CC1=CC2=NC(=O)/C(=C/c3coc4ccccc4c3=O)C(=N)N2O1
Second: COc1ccccc1S(=O)(=O)c1c(C)cc(C)[nH]c1=O
The inhibition of the first is higher: -5.2% for the first, -5.56% for the second.

Compared with `S=C(NCCc1ccccc1)NCC1CCCO1` (stereo unspecified), `S=C(NCc1ccco1)NCc1ccccc1Cl` is higher in inhibition: -7.53% for the first, 13.4% for the second.

First: O=C1c2ccccc2C(=O)N1CCC(c1ccccc1)c1ccco1 (stereo unspecified)
Second: N#Cc1c(-c2ccc(F)cc2)nc(-c2ccccc2)[nH]c1=O
The inhibition of the first is higher: 15.9% for the first, 5.66% for the second.

First: CC(Oc1ccc(F)cc1)C(=O)Nc1cc(S(=O)(=O)N2CCOCC2)ccc1N1CCN(C)CC1 (stereo unspecified)
Second: COc1cc(C)c(S(=O)(=O)N2CCOCC2)c(C)c1C
The inhibition of the first is higher: -5.35% for the first, -9.43% for the second.

First: CCOC(=O)N1CCC(NC(=O)Cn2cc3c(n2)CCCCC3)CC1
Second: COC(=O)c1c(NC(=O)CSc2nncs2)sc2c1CCCCC2
The inhibition of the first is higher: -3.87% for the first, -14.5% for the second.

Compared with `COC(=O)Cc1c(-c2[nH]c3ccccc3c2CC(=O)OC)[nH]c2ccccc12`, `CCn1c2ccccc2c2cc(CC(N)=O)ccc21` is higher in inhibition: 5.62% for the first, 25% for the second.

First: CC(OC(=O)c1ccc(-n2cnnn2)cc1)C(=O)NCc1ccccc1 (stereo unspecified)
Second: Cc1c(N=Nc2ccc(N(C)C)cc2)c(=O)n(-c2ccccc2)n1C
The inhibition of the first is higher: -0.42% for the first, -2.28% for the second.

Compared with `CCCCn1c(N)c(N(CC)C(=O)c2ccccc2C(F)(F)F)c(=O)[nH]c1=O`, `N#Cc1c(-c2ccccc2)nc(SCc2cccc(C(F)(F)F)c2)[nH]c1=O` is higher in inhibition: 1.66% for the first, 34.9% for the second.

Compared with `CCOC(=O)c1c(C)oc2ccc(OCC(=O)N(CC)CC)cc12`, `CC(=O)c1c(C)n(-c2ccc(C)cc2)c2ccc(O)cc12` is higher in inhibition: -8.98% for the first, -0.19% for the second.

First: Cc1cccc(N2CCN(C(c3ccc(N(C)C)cc3)c3nnnn3C(C)(C)C)CC2)c1C (stereo unspecified)
Second: CCSC(C)CC1C/C(=N/O)c2c(C)noc2C1 (stereo unspecified)
The inhibition of the first is lower: -1.38% for the first, -1.06% for the second.

For `N#Cc1c(NC(=O)C2CC(Cl)=CCC2C(=O)O)sc2c1CCCCC2` (stereo unspecified), the inhibition was -4.77%.

With `CCOC(=O)c1c(-c2ccccc2)oc2cc(Br)c(O)c(C=O)c12` the inhibition was 49.9% (active).
With `Cc1cccc(NC(=S)NCCc2ccc(Cl)cc2)c1C` the inhibition was 48.4% (active).
With `Cc1ccc(N=C2NC(=O)/C(=C/C=C/c3ccco3)S2)cc1C` the inhibition was 47.9% (active).
`S=C(NCCc1ccccc1)NCc1ccccc1Cl` was tested, and the inhibition was 48.6% (active).
In the case of `Cc1c(NC(=S)NCc2ccc(F)cc2)cccc1[N+](=O)[O-]`, the inhibition is reported as 77.1% (active).
In the case of `NC(=O)Cc1ccc2c(c1)[nH]c1ccccc12`, the inhibition is reported as 47.3% (active).
With `CC(=O)c1c(C)n(-c2ccc(N(C)C)cc2)c2ccc(OCC(N)=O)cc12` the inhibition was 82.1% (active).
`Cc1ccc(CSc2nc(-c3ccccc3)c(C#N)c(=O)[nH]2)cc1` was tested, and the inhibition was 49.2% (active).
With `COC(=O)c1c(NC(=O)C2CC(C)=C(C)CC2C(=O)O)sc2c1CCCCC2` (stereo unspecified) the inhibition was 70.5% (active).
